Assay outcomes as filed in PubChem BioAssay.
Only some compounds are listed: those with a hit (about 19% of all), similar ones and a draw of the others.
DT40 TDP1 CPT: growth inhibition of DT40 Tdp1-/-;hTDP1 cells with camptothecin (screen for TDP1 inhibitors); chicken DT40 Tdp1-/-;hTDP1 cells + 20 nM CPT, ATP luminescence, 48 h; Potency, µM (titrated, usually from 46.2 µM), inactives show top-dose activity change, negative = growth inhibition, most hits filed as inhibitors; hit rate 12% among 420,000; note: potency is the fitted concentration of half-maximal effect; nearly all actives have a fitted effect of over 55% in size
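Chicken DT40 Tdp1-/- cells stably complemented with human TDP1 were seeded at 400 cells/well in medium containing 20 nM camptothecin, exposed to pin-transferred compounds, and grown at 37 °C for at least 48 hr. Viability was read as ATP luminescence.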
HT1080NT lethal: kills 2HG-producing HT-1080-NT fibrosarcoma cells; Potency, µM (doses to about 46.1 µM), inactives show at the top dose activity, negative = less viability, most hits filed as cytotoxic; AID 686970; hit rate 1.6% among 360,000; HT-1080-NT fibrosarcoma viability, CellTiter-Glo ATP luminescence, 48 h;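 note: NT is the 2HG producing partner of a matched IDH1 knockdown line; potency is the fitted concentration of half-maximal effect; 0% = DMSO-treated cells and -100% = media-only wells without cells; nearly all actives have a fitted effect of over 55% in size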
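Viability of the 2HG-overproducing fibrosarcoma line after 48 hours of compound exposure at 37 degrees C was determined by luminescence with CellTiter-Glo, and concentration-effect curves were then fitted and categorized.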
IL1B secr inh: inflammasome signaling inhibition, IL-1 beta readout. THP-1 LPS/ATP IL-1B secretion, AlphaLISA, 16 h; hits give low values. activity change, % at 57.5 µM. hit rate 4.7% among 360,000; in the data active = activity change below about -50%; inconclusive = mostly about -30% to -49%
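Secreted IL-1B measured by AlphaLISA bead assay after 16 h compound exposure of THP-1 cells; compounds (final up to 57.5 uM) added 1 h before LPS (250 ng/mL) and ATP (1.25 mM) stimulation; lower signal means less secretion.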
ELG1 DNA repair: blocks ELG1-dependent DNA repair in HEK293T cells | hit rate 2.3% among 330,000 | Potency, µM (top dose mostly 46.1 µM), for inactives: at the highest dose activity change, negative = inhibition, usual class: inhibitors | HEK293T ELG1-luciferase reporter, luminescence, 16 h; DNA damage induced by 5-fluorouridine; note: potency is the fitted concentration of half-maximal effect; nearly all actives have a fitted effect of over 55% in size
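DMSO vehicle served as the neutral condition. Each well held 2,000 cells given 5-fluorouridine plus compound; after 16 hr at 37 °C/5% CO2, ONE-Glo was added and luciferase measured 30 min later.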
DT40 TDP1 no CPT: qHTS for Inhibitors of human tyrosyl-DNA phosphodiesterase 1 (TDP1): qHTS in cells in absence of CPT | DT40 Tdp1-/- hTDP1 cells, no CPT, ATP luminescence, 48 h | Potency, µM (series often up to 46.2 µM), for inactives: top-dose activity change, negative = growth inhibition, most hits filed as inhibitors | hit rate 15% among 420,000; note: potency is the fitted concentration of half-maximal effect; nearly all actives have a fitted effect of over 55% in size
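Cells were dispensed at 400 per well, compounds added by pin tool, plates incubated ≥48 hr at 37 °C, then CellTiter-Glo added for 30 min at room temperature before luminescence reading. Line: DT40 Tdp1-/- complemented with hTDP1; camptothecin omitted.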
HT1080 IDH1KD tx: kills HT-1080 cells with IDH1 knockdown; HT-1080 IDH1 knockdown viability, ATP luminescence, 48 h; Potency, µM (highest dose often 46.1 µM), without a hit: at the highest dose activity, negative = toxicity, actives largely listed as cytotoxic; hit rate 2% among 360,000; AID 686971;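 note: potency is the fitted concentration of half-maximal effect; 0% = DMSO wells and -100% = cell-free medium wells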
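Knockdown cells (IDH1KD HT-1080) received compounds 2 h after plating at 750 cells/well and were kept 48 h at 37 °C in 5% FBS RPMI. A CellTiter-Glo luminescence read gave % activity for curve fitting.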
The depositor's hits bear a star; u = inconclusive; x = no result given; [ ] = another dose, or the depositor's remark. Unless noted, calls come from the whole dose curve; as a rule, active = well fitted curve in the direction sought with a large enough effect; inconclusive = small, poorly fitted or top-dose-only effect, or another doubt; inactive = no such curve, though single readings can be large; an effect the other way counts as inactive or inconclusive. Unless noted, % is set by controls: 0 for no effect and ±100 for the full control effect.

SMILES | DT40 TDP1 CPT | HT1080NT lethal | IL1B secr inh | ELG1 DNA repair | DT40 TDP1 no CPT | HT1080 IDH1KD tx
CCCCOc1ccc(CNC(=O)c2cnc3sc(N4CCCCCC4)nn3c2=O)cc1 | -13.3% | x | x | x | -19.6% | x
COc1ccc(C)cc1S(=O)(=O)NCC(c1cccs1)S(=O)(=O)c1ccc(C)cc1 (centres undefined) | 23.1µM* | x | x | x | u | x
O=C(Nc1ccc(Oc2ccccc2)cc1)C1CCN(c2ncccn2)CC1 | -0.8% | 2.5% | -8.0 | -9.9% | -3.0% | -0.7%
Nc1nc(SCC(=O)O)c2[nH]cnc2n1 | -1.1% | x | x | x | 6.5% | x
CCOc1ccc(C(=O)CC(NCc2cccs2)C(=O)O)cc1 (centres undefined) | 8.2µM* | -21.1% | -15.1 | 7.7% | 16.4µM* | u
CSc1nc(C)cc(OCC(=O)N/N=C/c2ccccc2O)n1 | 2.91µM* | u | 48.7 | u | u | u
Cc1ccc(S(=O)(=O)c2ccc([N+](=O)[O-])cn2)cc1 | 0.461µM* | 2.59µM* | -105.3* | -1.5% | 0.517µM* | 4.61µM*
CCCCOc1ccc(C(=O)N2CCC(c3nc4ccccc4o3)CC2)cc1 | u | x | x | x | 13µM* | x
Oc1ccc(-c2nc3cnccn3c2Nc2ccc3c(c2)OCCO3)cc1 | 1.8% | 2.4% | 68.5 | u | -8.3% | 2.5%
CCOc1ccc(OC(=O)c2cn(-c3ccc(C)cc3)c(=O)c3ccccc23)cc1 | u | x | x | x | 16.4µM* | x
COc1ccc2c(c1)C(=O)CC(O)(C(F)F)O2 (centres undefined) | 1.7% | 1.5% | 2.2 | u | -6.7% | 18.7%
O=C(/C=C/c1cccs1)N1CCN(Cc2ccc3c(c2)OCO3)CC1 | -13.5% | 1.8% | 0.0 | 4.4% | u | -4.0%
O=C(CN1CCN(Cc2ccccc2)CC1)Nc1cccc(Cl)c1 | -21.4% | -14.5% | -29.5 | 0.9% | u | -1.1%
CCCCN(C)c1nc2c(S(=O)(=O)c3ccc(CC)cc3)nnn2c2ccc(Cl)cc12 | 11.6µM* | x | x | x | 10.3µM* | x
COc1ccc(-n2c(O)c(/C=N/Nc3nc(C)cc(C)n3)c3ccccc3c2=O)cc1OC | u | u | 67.2 | u | u | u
O=C(NCCc1c[nH]c2ccccc12)C1CCC(=O)N(CCc2cccc(F)c2)C1 (centres undefined) | u | -1.8% | 21.3 | -17.8% | 8.2µM* | -2.1%
O=c1cnc2cncnc2n1Cc1ccccc1Cl | 2.31µM* | x | x | x | 1.3µM* | x
CN(C)S(=O)(=O)c1ccc(N2C(=O)CC2(/C=C/c2ccccc2)C(=O)NC2CCCC2)cc1 (centres undefined) | u | 2.0% | -7.2 | -7.3% | u | -8.9%
Cc1ccc(S(=O)(=O)NCC(C)n2cncn2)cc1 (centres undefined) | 4.5% | -3.1% | -2.7 | -7.7% | 0.9% | 12.8%
COc1cc(/C=C/C(=O)O)cc(OC)c1O | 4.9% | -5.9% | 17.0 | x | 6.2% | -20.2%
Cc1cccc(Cn2cc(/C=C/[N+](=O)[O-])c3ccccc32)c1 | 23.1µM* | u | -67.5* | 17.1% | u | 23.1µM*
COc1ccc(N2CCN(S(=O)(=O)CCNC(=O)/C=C/c3ccccc3)CC2)cc1 | 1.3% | 3.1% | 7.7 | 20.2% | -16.1% | -0.5%
CSCc1c(C(=O)Nc2ccc(N3CCOCC3)cc2)oc2ccccc12 | -18.0% | -0.5% | 0.5 | 10.2% | -24.2% | -4.4%
COc1ccc(C(=O)Cn2c(Br)nc3c2c(=O)n(C)c(=O)n3C)cc1 | 13µM* | -17.2%[9.24 µM] | 0.6 | -43.0% | 23.1µM* | -21.6%
COC(=O)N/N=C\c1c(C)nn(-c2ccccc2)c1Cl | 10.3% | 19.1% | -16.8 | u | -10.9% | -3.8%
SMILES | DT40 TDP1 CPT | HT1080NT lethal | IL1B secr inh | ELG1 DNA repair | DT40 TDP1 no CPT | HT1080 IDH1KD tx
O=C(CCC(=O)c1cccs1)NNC(=O)c1ccc(Cl)cc1 | -15.2% | 2.0% | 11.8 | u | 11.9% | 6.2%
Cc1ccc(C)c(Cn2c3ccccc3c3cnn(CC(=O)NC(C)CCc4ccccc4)c(=O)c32)c1 (centres undefined) | 3.26µM* | x | x | x | 3.26µM* | x
COc1cccc2sc3ccc(C#CC4(N)CCCCC4)cc3c(=O)c12 | 16.4µM* | -14.6% | -61.1* | u | 14.6µM* | -14.4%
Cn1c(=O)c2cc(NC(=O)NCc3ccc(Cl)cc3Cl)ccc2n1Cc1ccccc1 | u | -1.0% | -59.9* | x | u | -5.3%
COc1ccc(-c2cn(CC[C@@H]3CC[C@H](NC(=O)Cc4ccccn4)[C@@H](CO)O3)nn2)cc1 | -5.9% | 0.0% | -16.8 | x | -7.0% | 17.4%
COc1cc(/C=C2\N=C(C)OC2=O)cc(Cl)c1OC(C)=O | 14.6µM* | 3.3% | 16.7 | 18.9% | u | 2.4%
Cc1oc(-c2ccccc2NC(=O)c2ccccn2)nc1CNC(=O)c1ccc(Oc2ccccc2)o1 | 1.2%[9.04 µM] | x | x | x | -22.8% | x
O=C(NCCSCc1ccccc1)c1cc(S(=O)(=O)N2CCOCC2)ccc1F | 11.6µM* | -0.8% | 23.8 | u | u | -3.2%
OCC1OC(n2cnc3c(NCc4ccccc4O)ncnc32)C(O)C1O (centres undefined) | 1.3µM* | 13µM* | -86.0* | x | 1.46µM* | 9.2µM*
Cc1cccc(N(CC(=O)NCCc2ccccc2)C(=O)c2csnn2)c1 | -14.5% | 13.5% | -10.8 | 0.1% | -15.0% | 3.6%
O=C(N/N=C/c1c[nH]c2ccc(Br)cc12)c1ccn(Cc2ccc(Cl)cc2)n1 | u | -21.5% | u | u | 20.6µM* | u
COc1cc(OC)c(OC)cc1CN(C)CC1CCCN(CCc2ccccc2F)C1 (centres undefined) | 14.6µM* | -25.5% | u | -4.7% | u | u
CC(=O)Nc1ccc(-c2ccnc3c2CC(C)(C(=O)Nc2ccc(Cl)cc2)O3)cc1 (centres undefined) | u | u | -53.1* | x | -24.1% | u
COc1ccc(-c2nnn(Cc3ccccc3)n2)cc1OC | 1.6% | 1.6% | 16.7 | 12.9% | -20.4% | -7.0%
